Bioassay records: PubChem BioAssay, The Scripps Research Institute Molecular Screening Center
Compounds with a hit are over-represented: about 3.4% of the library has one in this group of screens.
GPR151 ag: activates the human receptor GPR151 | Q8TDV0 | PathHunter beta-arrestin GPR151 cells, luminescence | activation, % at 11.2 µM | actives 1% (n = 650,000) | AID 1508602; in the data active = activation above about 4.9%;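 note: 0% = median of compound wells and 100% = cells with positive control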
Target sequence (Q8TDV0 whole entry, looked up): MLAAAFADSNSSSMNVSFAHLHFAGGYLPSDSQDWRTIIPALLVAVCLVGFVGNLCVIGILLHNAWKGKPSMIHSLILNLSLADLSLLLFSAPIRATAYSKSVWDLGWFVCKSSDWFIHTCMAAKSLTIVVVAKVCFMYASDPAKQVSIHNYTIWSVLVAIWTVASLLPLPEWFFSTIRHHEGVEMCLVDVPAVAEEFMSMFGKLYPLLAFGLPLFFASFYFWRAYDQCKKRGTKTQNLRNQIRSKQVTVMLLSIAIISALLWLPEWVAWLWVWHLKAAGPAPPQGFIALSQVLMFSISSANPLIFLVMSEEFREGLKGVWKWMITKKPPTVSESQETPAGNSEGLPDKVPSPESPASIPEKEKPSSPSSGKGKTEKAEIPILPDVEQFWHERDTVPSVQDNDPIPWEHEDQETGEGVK
MITF inh: human MITF inhibition, primary screen | O75030 | AlphaScreen MITF homodimerization, bead proximity signal | actives 0.91% (n = 650,000) | AID 1259374 | inhibition, % at 2.6 µM; in the data active = inhibition above about 50%;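 note: 0% = vehicle wells with protein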
FBW7 activator: human FBW7 E3 ligase activation, primary screen | AlphaScreen FBW7–phospho-cyclin E peptide binding, activator screen | normalized activity (activation), % at 26.1 µM | actives 0.13% (n = 650,000) | AID 1259310; in the data active = normalized activity above about 1.9%;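 note: purified mutant Fbw7 with reduced substrate affinity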
TEAD-YAP block: TEAD-YAP interaction inhibition | actives 1.4% (n = 640,000) | HEK-TIYL cells, TEAD-Gal4/YAP UAS-luciferase luminescence | inhibition, % at 9.12 µM | AID 1259422; in the data active = inhibition above about 32%;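 note: 0% = median of test compound wells and 100% = reference inhibitor wells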
GPR151 conf act: human GPR151 activation, confirmation screen | shares compounds with GPR151 ag | GPR151 PathHunter beta-arrestin cells, luminescence, 90 min; % of EA-reagent control over plate median | activation, % at 11.2 µM | 6,700 tested, under 10 active | AID 1508609;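 active = mean percent activation across replicates above the confirmation screen cutoff of 4.91%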
GPR119 ag: counter-screen for GPR151 activators: effect on human GPR119; shares compounds with GPR151 ag; GPR119 PathHunter beta-arrestin cells, luminescence, 90 min; 0 = compound-well median, 100 = enzyme-acceptor control; activation, % at 11.2 µM; actives 0.3% (n = 6,700); AID 1508611;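 active = mean percent activation in the counterscreen above 29.09%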;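 note: counterscreen on off-target GPR119 to flag nonselective hits from the GPR151 activator screen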
* hit, by the source's call; . = no result shown; ! = a repeat was not active.

SMILES | GPR151 ag | MITF inh | FBW7 activator | TEAD-YAP block | GPR151 conf act | GPR119 ag
Cc1ccc2ccc(C(Nc3ccccn3)c3cccc(O)c3)c(O)c2n1 (stereo unspecified) | 0 | 3 | 0 | 8 | . | .
CC(C)CCC1=NN(C(=O)C(=O)NCCc2ccccc2)C(O)(C(F)(F)F)C1 (stereo unspecified) | 1 | 10 | 0 | -8 | . | .
COCC(=O)N1CCN(CC(=O)c2ccco2)CC1 | 4.9* | 9 | 0 | 5 | 0 | -7
Cc1cc(C)n(-c2cc(NCCNC(=O)C(C)(C)Oc3ccc(Cl)cc3)nc(C)n2)n1 | 8.6* | -18 | 0 | 10 | 1 | 0
C=CCc1cccc(/C=C/C(=O)c2c(O)cc(C)oc2=O)c1O | 5.9* | -6 | 0 | -5 | -1 | 8
COc1ccc2nc(NC(=O)Cn3c(-c4ccccc4F)nc4ccccc4c3=O)sc2c1 | 0 | -12 | 0 | 17 | . | .
O=C(CSc1ccsc1[N+](=O)[O-])N1CCN(c2ccccn2)CC1 | 5.3* | -3 | 0 | -3 | -1 | -2
CC1C(=O)NN=C1C(=O)N/N=C\C=C\c1ccccc1 (stereo unspecified) | 0 | 11 | 0 | -10 | . | .
CCNC(=O)C(=O)NCC1OCCCN1S(=O)(=O)c1ccccc1 (stereo unspecified) | 5.2* | 2 | 0 | 0 | 0 | -9
COc1ccc2[nH]c3ccc([N+](=O)[O-])cc3c(=O)c2c1 | 5.7* | -7 | 0 | 12 | 0 | -5
Cc1nc2ccc(Br)cc2c(Cl)c1CCC(=O)O | 8.9* | 1 | 0 | 6 | 1 | 13
CCOC(=O)c1cccc(Nc2cc(C)nc3c(C)cc(C)cc23)c1 | 1 | 17 | 1 | -9 | . | .
C=CCOc1ccc(C=C2C(=O)N(C)C(=S)N(C)C2=O)cc1I | -1 | 13 | 0 | 15 | . | .
O=C1NCN(c2ccccc2)C12CCN(CCCC(c1ccc(F)cc1)c1ccc(F)cc1)CC2 | 7.2*! | 19 | 0 | 4 | -1 | -12
Clc1ccc(OCCn2cncn2)cc1 | 6.4* | -18 | 0 | -5 | -1 | -7
CSc1ccc(-c2cc(=O)c3ccccc3o2)cc1 | -1 | 5 | -1 | -61 | . | .
COc1ccc(-c2ncccc2O)cc1 | 5.2* | 11 | 2 | -44 | 0 | -2
CCOc1ccc(-n2c(-c3ccccc3)n[nH]c2=S)cc1 | 2 | -1 | 0 | 17 | . | .
Cc1c(Br)c([N+](=O)[O-])nn1CC(=O)Nc1cc(Cl)ccc1O | 0 | -5 | 0 | 5 | . | .
CS(=O)(=O)c1ccc2nc(NC(=O)CS(=O)(=O)c3ccc(Cl)cc3)sc2c1 | 5.4* | 3 | 0 | 6 | 1 | 6
O=C(CN1CC(=O)N2CCCC2C1=O)NCc1cccc(Cl)c1 (stereo unspecified) | 10* | -3 | 0 | -8 | -1 | -10
CCOC(=O)c1sc2ncnc(NCCC3=CCCCC3)c2c1C | 0 | 9 | 0 | -14 | . | .
CCOc1ccc(-c2nc3s/c(=C\c4ccccc4F)c(=O)n3n2)cc1 | 11* | 0 | 0 | -5 | 0 | 4
CCc1cccc(C)c1NC(=O)c1cc2ccccc2oc1=O | 2 | 4 | 0 | -8 | . | .
CSC1=NSC2=NC(=O)/C(=C\c3ccc([N+](=O)[O-])cc3)C(=N)N12 | 11* | 5 | 0 | -43 | 2 | 1
SMILES | GPR151 ag | MITF inh | FBW7 activator | TEAD-YAP block | GPR151 conf act | GPR119 ag
O=C1CCCC2=C1C(c1ccccc1F)n1c(nc3ccccc31)N2 (stereo unspecified) | 9.6* | 16 | 0 | 0 | 2 | -5
CC(=O)c1ccc(OCCCC(=O)Nc2nccs2)cc1 | 1 | -9 | 0 | -8 | . | .
CCCCCc1nc2ccccc2c(=O)n1NC(=O)c1c(O)c2ccccc2n(C)c1=O | 0 | 5 | 0 | 7 | . | .
CC1CCC(Nc2nc3ccccc3c3nc(-c4cccnc4)nn23)CC1 (stereo unspecified) | 8.1* | -1 | 0 | -2 | 1 | 10
O=C(N/N=C/c1c(O)ccc2ccccc12)C(=O)N1CCCC1 | 1 | -96 | 0 | 16 | . | .
Cc1c(C(=O)OCC2CCCO2)[nH]c2c1C(=O)CC(c1ccc(F)cc1)C2 (stereo unspecified) | 2 | -4 | 0 | 9 | . | .
COc1ccc(CCNC(=O)CCCn2c(SCc3ccc(Cl)cc3)nc3ccccc3c2=O)cc1OC | 0 | 10 | 0 | 5 | . | .
Cn1cccc1Cc1nnc(SCC(=O)Nc2nccs2)n1Cc1ccccc1 | 1 | -6 | 0 | -1 | . | .
CC(C)(c1ccccc1)c1ccc(OC(=O)Nc2ccc(Cl)c(Cl)c2)cc1 | 5.4* | -2 | 0 | -4 | 1 | 2
